According to PubChem BioAssay AID1259341 (Broad Institute, 2017):
Values without a mark were called inactive.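 The calls were made as follows: active = activity change under -35% in any replicate well, with more than 20 beads read in that well; inactive = the rest.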

Target: Caspase recruitment domain-containing protein 9 (Homo sapiens) + E3 ubiquitin-protein ligase TRIM62 (Homo sapiens) (UniProt Q9H257+Q9BVG3)
Test: disruptors of CARD9-TRIM62 binding, primary screen, cell lysate, HEK293FT lysates, Luminex bead ELISA (AID 1259341);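 also: PE anti-Flag signal of Flag-CARD9 captured by myc-TRIM62 beads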
Conditions: PE fluorescence, hits give low values, concentration not given here

Sequence of Caspase recruitment domain-containing protein 9 (Homo sapiens) + E3 ubiquitin-protein ligase TRIM62 (Homo sapiens) (Q9BVG3 whole entry, looked up, the tested form may be a part): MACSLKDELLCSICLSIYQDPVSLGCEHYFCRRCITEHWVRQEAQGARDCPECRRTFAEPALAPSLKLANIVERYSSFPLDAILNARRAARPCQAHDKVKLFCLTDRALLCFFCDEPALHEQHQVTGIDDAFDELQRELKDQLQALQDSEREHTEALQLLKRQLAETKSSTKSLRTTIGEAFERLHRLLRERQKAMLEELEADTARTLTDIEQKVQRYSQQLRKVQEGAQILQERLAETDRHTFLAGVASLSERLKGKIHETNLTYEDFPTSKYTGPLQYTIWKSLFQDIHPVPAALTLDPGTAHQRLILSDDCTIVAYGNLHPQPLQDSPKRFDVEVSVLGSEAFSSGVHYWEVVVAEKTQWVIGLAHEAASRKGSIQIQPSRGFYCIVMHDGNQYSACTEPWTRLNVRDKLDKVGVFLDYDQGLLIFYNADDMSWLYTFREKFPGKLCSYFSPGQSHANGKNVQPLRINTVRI
Sequence of Caspase recruitment domain-containing protein 9 (Homo sapiens) + E3 ubiquitin-protein ligase TRIM62 (Homo sapiens) (Q9H257 whole entry, looked up, the tested form may be a part): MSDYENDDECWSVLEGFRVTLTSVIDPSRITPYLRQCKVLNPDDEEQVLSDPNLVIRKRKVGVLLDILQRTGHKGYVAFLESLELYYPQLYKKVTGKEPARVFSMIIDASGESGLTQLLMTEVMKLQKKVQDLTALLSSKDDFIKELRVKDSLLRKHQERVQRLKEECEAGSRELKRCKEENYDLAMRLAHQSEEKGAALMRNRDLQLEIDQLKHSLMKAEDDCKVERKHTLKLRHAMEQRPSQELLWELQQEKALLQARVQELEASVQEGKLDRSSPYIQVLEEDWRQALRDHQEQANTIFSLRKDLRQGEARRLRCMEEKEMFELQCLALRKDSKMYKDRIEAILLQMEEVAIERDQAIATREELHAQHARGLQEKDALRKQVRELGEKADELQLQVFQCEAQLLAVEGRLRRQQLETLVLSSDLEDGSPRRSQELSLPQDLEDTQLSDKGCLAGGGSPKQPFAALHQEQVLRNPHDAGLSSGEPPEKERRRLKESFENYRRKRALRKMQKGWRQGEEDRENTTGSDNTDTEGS

| Compound | activity change, negative = inhibition |
| --- | --- |
| COc1c(C(=O)O)csc1Br | -20.4% |
| O=C(Nc1cccc2ccccc12)NC1CC1 | -2.1% |
| Cn1ncc2c(NNC(=O)c3cc(O)cc(O)c3)ncnc21 | 1.25% |
| COc1ccc(Nc2nc(-c3nnc(-c4ccc(F)cc4)o3)nc3ccccc23)cc1Cl | -3.07% |
| O=C(Cc1cccs1)Nc1nnc(Cc2ccccc2)s1 | 10.6% |
| O=C(NCc1ccco1)c1ccc(S(=O)(=O)N2CCOCC2)cc1 | 19.9% |
| COc1ccc(NC(=O)c2nc(Nc3ccccc3)c3ccccc3n2)cc1 | 4.26% |
| CCOc1ccc(-n2c3nc4ccccc4nc3c3c(=O)n(Cc4ccco4)cnc32)cc1 | 6.8% |
| NC(=O)C1(N2CCCCC2)CCN(c2ncc(NC(=O)c3ccccc3F)cc2C(=O)O)CC1 | -10.2% |
| CCCc1cc(C(=O)N2CC[C@H]3CNC[C@H]32)n(C)n1 | -0.754% |
| C[C@H](CO)N1C[C@H](C)[C@@H](CN(C)C(=O)C2CCCCC2)OCCCC[C@H](C)Oc2ccc(NS(C)(=O)=O)cc2C1=O | 9.86% |
| O=C(COC(=O)c1cc(-c2ccco2)nc2ccccc12)NCc1ccc2c(c1)OCO2 | 3.18% |
| CC(=O)c1sc2nc(-c3ccco3)ccc2c1N | -8.74% |
| O=C(COC(=O)c1cc(-c2ccco2)nc2ccccc12)NCc1ccccc1 | -1.75% |
| CCOC(=O)C1CCN(C(=O)CN(Cc2ccccc2)S(C)(=O)=O)CC1 | -5.24% |
